SW480 rerep – induces DNA re-replication in SW480 colon adenocarcinoma cells; SW480 DNA re-replication, Hoechst DNA content imaging, 48 h; Potency, µM (doses to about 46.1 µM), for inactives: at the highest dose re-replication activation, usual class: activators; 340,000 compounds, 1.8% hits; also: % of control where 0% means no effect; nearly all actives have a fitted effect of over 55% in size
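Hoechst fluorescence of nuclei (405 nm excitation, 500-530 nm emission) measured by plate-scanning imager after 48 hr compound exposure at 37 C; re-replication scored as increased number of nuclei with elevated intensity.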
PINK1 modulator – PINK1 expression modulation | PINK1 immunofluorescence, high-content cytometry, 24 h | Potency, µM (titrated, usually from 76.6 µM), inactives show at the top dose activation (PINK1 increase), usual class: activators | 410,000 compounds, 0.2% hits | AID 624263; active = well fitted activation curve with a large enough effect; inconclusive = small, poorly fitted or top-dose-only effect; cell line not stated here; also: % of control where 0% means no effect; nearly all actives have a fitted effect of over 65% in size
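Fluorescence from anti-PINK1 antibody, together with nuclear and cell stains, was scanned on a laser-scanning cytometer. Before staining, stable-line cells were incubated 24 hours with compounds at 5 concentrations; primary antibody 12 h at 10 degrees C.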
KB-V1 MDR tox – KB-V1 MDR subline cytotoxicity; AID 1347076; KB-V1 MDR cells viability, CellTiter-Glo, 72 h; 400,000 compounds, 3.4% hits; Potency, µM (series often up to 46.1 µM), most hits filed as cytotoxic; also: % is scaled to controls: 0 for no effect and ±100 for the full control effect; nearly all actives have a fitted effect of over 60% in size
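Cells of the MDR subline KB-V1 are plated, dosed with compound at multiple concentrations, and incubated 72 h at 37 degrees C; CellTiter-Glo is then added and luminescence read after 10 min.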
MCF10A rereplic – inducers of DNA re-replication in MCF 10A breast cells. MCF 10A DNA re-replication, Hoechst nuclear intensity, 48 h. Potency, µM (titrated, usually from 46.1 µM), without a hit: top-dose activity, positive = re-replication, actives largely listed as activators. 350,000 compounds, 2.9% hits; also: % of control where 0% means no effect; nearly all actives have a fitted effect of over 50% in size
ALOX12 inh – inhibitors of human 12S-lipoxygenase ALOX12. P18054. purified 12hLO, xylenol orange hydroperoxide absorbance. Potency, µM (doses to about 108 µM), without a hit: at the top dose activity change, negative = inhibition, most hits filed as inhibitors. 580,000 compounds, 1.1% hits; also: % is scaled to controls: 0 for no effect and ±100 for the full control effect
Target sequence (P18054 whole entry, looked up): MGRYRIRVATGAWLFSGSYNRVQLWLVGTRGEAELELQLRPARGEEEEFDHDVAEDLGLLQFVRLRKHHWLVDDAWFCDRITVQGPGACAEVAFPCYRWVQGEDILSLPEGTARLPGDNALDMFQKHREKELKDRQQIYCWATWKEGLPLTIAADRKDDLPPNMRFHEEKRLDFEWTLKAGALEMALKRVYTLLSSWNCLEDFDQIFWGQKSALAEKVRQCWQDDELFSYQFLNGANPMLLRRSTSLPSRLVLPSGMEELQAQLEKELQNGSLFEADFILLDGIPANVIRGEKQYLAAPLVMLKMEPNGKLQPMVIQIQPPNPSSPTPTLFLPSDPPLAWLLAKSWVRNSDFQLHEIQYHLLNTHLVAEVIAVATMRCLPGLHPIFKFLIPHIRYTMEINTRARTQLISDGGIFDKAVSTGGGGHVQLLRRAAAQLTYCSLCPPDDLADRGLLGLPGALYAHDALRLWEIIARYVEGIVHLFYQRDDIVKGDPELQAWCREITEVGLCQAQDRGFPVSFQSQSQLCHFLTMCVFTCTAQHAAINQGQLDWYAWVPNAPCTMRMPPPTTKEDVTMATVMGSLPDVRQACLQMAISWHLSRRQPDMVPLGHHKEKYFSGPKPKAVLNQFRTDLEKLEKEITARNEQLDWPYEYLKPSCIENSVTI
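Purified human 12hLO (150 nM final) in 25 mM Hepes, 0.01% Triton X-100, pH 7.0 was preincubated 15 min at room temperature with compound. Then 40 uM arachidonic acid was added, 30 min. Hydroperoxide was read by Fe-XO absorbance ratio 573/405 nm.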
KB-3-1 tox – kills parental KB-3-1 adenocarcinoma cells; KB-3-1 viability, CellTiter-Glo ATP luminescence, 72 h; Potency, µM (top dose mostly 46.1 µM), usual class: cytotoxic; 400,000 compounds, 1.4% hits; also: % is scaled to controls: 0 for no effect and ±100 for the full control effect; nearly all actives have a fitted effect of over 60% in size
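KB-3-1 cells, DMEM (no phenol red) + 10% FBS; compound by pin transfer, 72 h, 37 °C. Readout: CellTiter-Glo luminescence after 10 min. Data normalized, curve-fitted.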
* = called active by the depositor; [ ] = remark or other dose. Compounds with a hit are over-represented: about 5.8% of the library has one in this group of screens. Unless noted, calls follow the shape of the dose curve; as a rule, active = well fitted curve in the direction sought with a large enough effect; inconclusive = small, poorly fitted or top-dose-only effect, or another doubt; inactive = no such curve, though single readings can be large; an effect the other way counts as inactive or inconclusive. Potency is read from the fitted curve at half-maximal effect.

Screening OC(COC1CCCCC1)CN1CCN(c2ccccc2)CC1 (stereo unspecified) returned SW480 rerep -12%, PINK1 modulator 0%[38.3 µM], KB-V1 MDR tox inconclusive, MCF10A rereplic 4%, ALOX12 inh -17% and KB-3-1 tox inactive.
For CC1CCC(C(C)C)C(OC(=O)COC(=O)c2ccc(N)cc2)C1 (stereo unspecified) the results were SW480 rerep -9%, PINK1 modulator 2%, KB-V1 MDR tox inactive, MCF10A rereplic 23µM*, ALOX12 inh -11% and KB-3-1 tox inactive.
`CCOC(=O)C1=C(Nc2ccccc2)CC(C)(O)C(C(=O)OCC)C1c1ccc(Br)cc1` (stereo unspecified) gave SW480 rerep inconclusive, PINK1 modulator 22%, KB-V1 MDR tox 23µM*, MCF10A rereplic 5%, ALOX12 inh -3% and KB-3-1 tox inconclusive.
COc1ccc(-c2ocnc2C(=O)Nc2ccc3c(c2)OCCO3)cc1 was read as ALOX12 inh -1%.
`CCCc1cc(-c2n[nH]c(=S)n2-c2cccc(C)c2)cs1` gave SW480 rerep -3%, PINK1 modulator 1%, KB-V1 MDR tox inconclusive, MCF10A rereplic 10%[9.22 µM], ALOX12 inh 45µM* and KB-3-1 tox inactive.
COc1ccc(-c2cc(C(F)F)n3ncc(C(=O)N4CCN(C)CC4)c3n2)cc1 was read as SW480 rerep 16%, PINK1 modulator -2%, KB-V1 MDR tox inactive, MCF10A rereplic 17%, ALOX12 inh -13%[57.4 µM] and KB-3-1 tox inactive.
`CCOc1ccccc1/C=N/NC(=O)c1c(C)nc2ccc(Br)cn12` gave SW480 rerep -1%, PINK1 modulator -1%, KB-V1 MDR tox inactive, MCF10A rereplic -7%, ALOX12 inh 16% and KB-3-1 tox inactive.
`COc1ccccc1N1CCN(C(=O)COCC(=O)NCCc2ccccc2)CC1` gave ALOX12 inh 3%.
`C=CCOC(=O)C(=O)/C=C/c1csc2ccccc12` gave SW480 rerep 6%, PINK1 modulator 1%, KB-V1 MDR tox inconclusive, MCF10A rereplic inconclusive, ALOX12 inh inconclusive and KB-3-1 tox inactive.
Screening Cc1ccc(-n2ncc3c(NCCc4ccccc4)ncnc32)cc1Cl returned PINK1 modulator 9%, KB-V1 MDR tox inactive, ALOX12 inh inconclusive and KB-3-1 tox inactive.
For O=C(CSc1nc(Nc2ccccc2)nc(N2CCOCC2)n1)Nc1ccc(Br)cc1F the results were SW480 rerep inconclusive, PINK1 modulator 4%, KB-V1 MDR tox inactive, MCF10A rereplic 15µM*, ALOX12 inh 0% and KB-3-1 tox inactive.
Screening CN(Cc1cccc(Cl)c1)C(=O)C1CCN(C(=O)Nc2ccccc2)CC1 returned SW480 rerep -4%, PINK1 modulator -1%, KB-V1 MDR tox inactive, MCF10A rereplic 10%, ALOX12 inh -15% and KB-3-1 tox inactive.
Screening Oc1ccc(/C=N/Nc2ccc(C(F)(F)F)cn2)cc1 returned SW480 rerep 9.2µM*, PINK1 modulator -1%, KB-V1 MDR tox inactive, MCF10A rereplic -1%, ALOX12 inh inconclusive and KB-3-1 tox inconclusive.
Screening Cc1ccccc1NC(=O)COC(=O)CCc1nc2ccccc2s1 returned ALOX12 inh 2%.
COc1cc(/C=N/n2cnc3scc(-c4cccs4)c3c2=O)cc(OC)c1OC was read as SW480 rerep inconclusive, PINK1 modulator 7%, KB-V1 MDR tox inconclusive, MCF10A rereplic 12%, ALOX12 inh 0% and KB-3-1 tox 4.6µM*.
For Cc1ccc(Cn2c(SCc3ccc(C(=O)NC4CCCC4)cc3)nc3ccncc32)cc1 the results were PINK1 modulator 2%, KB-V1 MDR tox inactive, ALOX12 inh -22% and KB-3-1 tox 23µM*.
COc1cc(Cn2c(=O)sc3ccccc32)ccc1OC(C)C was read as PINK1 modulator 1%, KB-V1 MDR tox inactive, ALOX12 inh 5% and KB-3-1 tox inactive.
`COc1ccc(/C=N/NC(=O)c2ccn[nH]2)cc1COc1ccc(Cl)cc1Cl` gave SW480 rerep inconclusive, PINK1 modulator 3%[38.3 µM], KB-V1 MDR tox inactive, MCF10A rereplic 12µM*, ALOX12 inh 1% and KB-3-1 tox inactive.
For Cc1cc(C)c2cc(CN(CC3CCCO3)S(=O)(=O)c3ccc4c(c3)OCCO4)c(=O)[nH]c2c1 (stereo unspecified) the results were SW480 rerep 24%, KB-V1 MDR tox 16µM*, MCF10A rereplic -46%, ALOX12 inh inconclusive and KB-3-1 tox inactive.
S=C1NC[C@H](Cc2ccccc2)N1CCCCC1CCCCC1 was read as SW480 rerep -1%, PINK1 modulator 0%, KB-V1 MDR tox inactive, MCF10A rereplic inconclusive, ALOX12 inh 35µM* and KB-3-1 tox inactive.
For COc1cccc(N2C(=O)NC(=NC3CCCC3)C23CCN(Cc2ccc(N(C)C)cc2)C3)c1 (stereo unspecified) the results were ALOX12 inh 2%[6.33 µM].
CC(=O)Nc1ccc(NC(=O)COC(=O)c2cc(=O)[nH]c3ccccc23)cc1 was read as ALOX12 inh 4%.
Screening COC(=O)c1cc(=O)n(Cc2ccc(F)cc2)c(=Nc2ccccc2)s1 returned SW480 rerep -8%, PINK1 modulator 5%, KB-V1 MDR tox inconclusive, MCF10A rereplic inconclusive, ALOX12 inh 0% and KB-3-1 tox inactive.
For COc1ccc2cc(CN(Cc3ccco3)Cc3nnnn3C3CCCCC3)c(=O)[nH]c2c1 the results were SW480 rerep inconclusive, PINK1 modulator -2%[38.3 µM], KB-V1 MDR tox inconclusive, MCF10A rereplic 35%, ALOX12 inh inconclusive and KB-3-1 tox inactive.
Screening CCOc1cccc(C(=O)Nc2cccc(-c3nnc(-c4ccc(C)cc4)o3)c2)c1 returned SW480 rerep 1%, PINK1 modulator -3%, KB-V1 MDR tox inconclusive, MCF10A rereplic 3.7µM*, ALOX12 inh inconclusive and KB-3-1 tox 13µM*.
Screening Cc1c(C(=O)c2no[n+]([O-])c2C(=O)c2cnn(C)c2C)cnn1C returned SW480 rerep inconclusive, PINK1 modulator 3%, KB-V1 MDR tox inactive, MCF10A rereplic 11µM*, ALOX12 inh 0% and KB-3-1 tox inconclusive.
O=C(NCCCN1CCCCC1)c1ccc2c(c1)sc1nc(-c3ccc(F)cc3)cn12 was read as PINK1 modulator 0%, KB-V1 MDR tox 16µM*, ALOX12 inh inconclusive and KB-3-1 tox inactive.
For c1cnn(-c2ccc(-c3nc(C4CCOC4)no3)cc2)c1 (stereo unspecified) the results were ALOX12 inh 21%.
Screening CC1=NN(c2ccc(Br)cc2)C(=O)/C1=C/c1ccc(-c2ccccc2C(=O)O)o1 returned SW480 rerep 14%, PINK1 modulator 1%, KB-V1 MDR tox inactive, MCF10A rereplic 23µM*, ALOX12 inh 10% and KB-3-1 tox inactive.
